Inhibition data for 87 molecules are collected here from PubChem BioAssay AID1159606 (Sanford-Burnham Center for Chemical Genomics, 2016).

Usually inhibition stands for the change of the read-out against control, counted positive when it falls.

Out of some 360,000 compounds screened, about 7,300 (2%) were called active. Only a selection was taken, and actives are over-represented in it overall. Unmarked numbers belong to inactive results. Rule as the data show it: active = inhibition above about 50%; inactive = the rest.

The test can be described thus: inhibitors of TWEAK-Fn14 signaling, primary screen, luciferase reporter cells, uHTS (AID 1159606). The note with it: TWEAK-stimulated Fn14 reporter cells, luciferase luminescence, 8 h; at 10 µM; hits give high values. On the technique in general: Reporter assays use an easily measured gene product as a stand-in for the process of interest.
With `Cn1nnnc1SCC(=O)Nc1ccccc1C(=O)NC1CC1`, the inhibition is -4.44%.

For `O=S1(=O)CC(N2CCN(Cc3ccccc3F)CC2)CN1Cc1cn(Cc2ccccc2)nn1` (configuration not stated), the inhibition was 5.09%.

In the case of `Cc1nccn1CCC1CCCCN1C(=O)CCc1nnc(-c2ccsc2)o1` (configuration not stated), the inhibition is -14.9%.

Take `FC(F)(F)Oc1ccccc1C(c1nnnn1C1CCCCC1)N1CCN(C/C=C/c2ccccc2)CC1` (configuration not stated): the inhibition is 24.4%.

For the molecule `CN1CCN(c2ccc(NC(=O)c3ccc4c(c3)OCCO4)cc2Cl)CC1`, the inhibition was 17.5%.

On to `Cc1ccc(S(=O)(=O)CCC(=O)OCC(=O)N(C)Cc2ccccc2)cc1`, for which the inhibition was 4.76%.

With `CN1CCN(S(=O)(=O)c2cccc(C(=O)Nc3cccc(S(N)(=O)=O)c3)c2)CC1`, the inhibition was 14.8%.

For `O=C1NC[C@H](CCCCN2C[C@H](Cc3ccccc3)N(Cc3ccccc3)C(=O)C2=O)N(CCc2ccc(O)cc2)C1=O`, the inhibition was -9.13%.

With `Oc1c(CN2CCCC2)cc(COCc2ccccc2)c2cccnc12`, the inhibition is 9.88%.

Take `CC(=O)c1ccc(OCC(=O)N(C)C2CCS(=O)(=O)C2)cc1` (configuration not stated): the inhibition was 0.02%.

In the case of `CC(CC(=O)O)C(=O)c1ccc(Cl)c([N+](=O)[O-])c1` (configuration not stated), the inhibition was 0.14%.

Consider `O=[N+]([O-])c1c(NCCO)cc(Sc2nc3ccccc3s2)c2nonc12`, for which the inhibition is 9.76%.

Turning to `Cc1cc(Cl)c2oc(C(=O)NC(C)c3ccncn3)c(C)c2c1` (configuration not stated), the inhibition was -26.6%.

As for `CCNC(=S)Nc1ccc2c(c1)c(=O)n(C)n2Cc1ccc(Cl)cc1`, the inhibition is 10.2%.

As for `CC1(C)Cc2ccccc2/C(=C/C(=O)c2ccccc2)N1`, the inhibition is -22.4%.

With `CCc1ccc2c(c1)C1(NN=C(c3ccccc3)S1)C(=O)N2` (configuration not stated), the inhibition was 87.5% (active).

Turning to `O=C(Nc1ccccc1C(=O)N1CCOCC1)c1ccc(Cl)cc1`, the inhibition was -5.43%.

Turning to `CC(C)Oc1ccc(/C=C(\NC(=O)/C=C/c2ccco2)C(=O)NCCc2nc3ccccc3[nH]2)cc1`, the inhibition was 13.7%.

Regarding `CC(CN1CCCCC1)OC(=O)c1ccccc1Cl` (configuration not stated), the inhibition was 16.6%.

Turning to `O=S(=O)(c1ccc(F)cc1)N1CCN=C1SCc1cccc(F)c1`, the inhibition was -11.2%.

As for `CC(=O)Nc1ccc(S(=O)(=O)Nc2nc3n(n2)C(c2ccccc2)CC(=O)N3)cc1` (configuration not stated), the inhibition is -1.82%.

In the case of `O=C1CCC(=O)N(O)CCCCCNC(=O)CCC(=O)N(O)CCCCCNC(=O)CCC(=O)N(O)CCCCCN1`, the inhibition was -10.8%.

For the molecule `O=C(Nc1cccc(Cl)c1)C1CCCN(c2cnccn2)C1` (configuration not stated), the inhibition was -12.7%.

As for `CCCCn1nnnc1C(c1ccccc1)N1CCN(c2ccccc2OC)CC1` (configuration not stated), the inhibition was -11.6%.

On to `CC(=O)c1ccc(NC(=S)N(Cc2ccccc2)C(C)C2CC2)cc1` (configuration not stated), for which the inhibition is 11.1%.

As for `O=C(Nc1ccccc1Cl)/C(Cl)=C(\Cl)S(=O)c1ccccc1` (configuration not stated), the inhibition is 105% (active).

On to `CC(Nc1ccc([N+](=O)[O-])cc1[N+](=O)[O-])c1ccccc1` (configuration not stated), for which the inhibition is -18.4%.

In the case of `O=S(=O)(NCc1ccccc1Cl)c1cnc[nH]1`, the inhibition was -2.25%.

As to `COCn1c(C(O)c2ccccc2)cc2ccccc21` (configuration not stated), the inhibition is 3.63%.

As to `COc1cccc2c(C)c(C(=O)O)[nH]c12`, the inhibition was 74.4% (active).

`O=c1oc(/C=C/c2ccccc2)nc2ccccc12`: the inhibition is 55.3% (active).

`Cc1ccn2c(-c3csc(Nc4ccc(C(=O)O)cc4)n3)c(C)nc2c1`: the inhibition is 21.8%.

As for `O=C(NCc1ccccc1)[C@@H]1CSC2c3ccccc3C(=O)N21` (some centres not stated), the inhibition is 8.08%.

For `COc1cccc2c(O)cc(=O)n(C)c12`, the inhibition was 15.4%.

As for `CCOC(=O)[C@H]1[C@H]2COc3ccc(C)cc3[C@@H]2N2C(=O)CN(Cc3ccc(F)cc3)C(=O)[C@@]12C`, the inhibition is -5.2%.

Turning to `CC(Nc1nc(C(F)(F)F)nc2ccccc12)c1cccs1` (configuration not stated), the inhibition is 60.9% (active).

On to `Cc1cc(S(=O)(=O)N2CCOCC2)ccc1OCC(=O)N1CCOCC1`, for which the inhibition is 3.41%.

Regarding `O=C(Nc1nnc(COc2ccccc2)s1)Nc1ccccc1F`, the inhibition was 62.4% (active).

As for `CCOC(=O)/C=C/CN(C(=O)OC(C)(C)C)S(=O)(=O)N1CC=CC1`, the inhibition was 8.4%.

Take `OC[C@@H]1CN(Cc2ccncc2)C[C@H](n2cnc3c(N4CCN(c5ccccc5)CC4)ncnc32)O1`: the inhibition was 29.9%.

As to `O=C(CSc1nc2ccccc2c(=O)n1Cc1ccc(F)cc1)NCC1CCCO1` (configuration not stated), the inhibition was -1.57%.

In the case of `Cc1ccc(NNC(=O)C2CCC2)cc1C`, the inhibition is -5.21%.

As for `Cc1ccc(NC(=O)CSCC(=O)N2CCOCC2)cc1`, the inhibition is -11.3%.

For the molecule `COc1ccc(C(=O)Nc2nc(-c3ccc(S(=O)(=O)N4CCOCC4)cc3)cs2)cc1`, the inhibition is 93.7% (active).

Take `CC(C)(C)c1ccc(Oc2ccc(N)cc2)cc1`: the inhibition is 99% (active).

Take `Cc1ccc(-c2cn3cc([N+](=O)[O-])ccc3n2)cc1`: the inhibition was 76.3% (active).

Consider `CCOc1ccc(S(=O)(=O)NCC2CCCO2)cc1` (configuration not stated), for which the inhibition is -13.5%.

For the molecule `CC(=O)c1cccc(-c2cnc3c(NC=O)cc(-c4cccc(C(=O)N(C)C)c4)cn23)c1`, the inhibition was 6.56%.

As for `COc1ccc2c(c1OC)C(=O)OC2Nc1nc(-c2ccccc2)cs1` (configuration not stated), the inhibition is 66.1% (active).

`O=c1c2cc(Br)ccc2nc(-c2cccc(Cl)c2)n1O`: the inhibition is 12.1%.

As to `CCOC(=O)c1c(C)oc2cc(Sc3ccccc3)c(O)c(O)c12`, the inhibition is -4.97%.

`Cc1cn(C2C=CC(CO)O2)c(=O)[nH]c1=O` (configuration not stated): the inhibition was -1%.

For the molecule `O=C(Nc1ccc(N2CCCC2=O)cc1)c1cncc(Br)c1`, the inhibition was 50.3% (active).

For the molecule `CC(C)(C)OC(=O)N/N=C/c1ccc(C(=O)O)cc1`, the inhibition is -4.99%.

`CCOC(=O)Cc1ncccc1C(=O)Nc1ccc(OC(F)(F)F)cc1`: the inhibition was -7.78%.

With `CCN(CC)c1ccc(NC(=O)c2ccc(=O)[nH]c2)cc1S(=O)(=O)Nc1ccc(OC)cc1`, the inhibition is 9.69%.

Consider `CCCc1nn(C)c2c(=O)[nH]c(-c3cc(S(N)(=O)=O)ccc3OCC)nc12`, for which the inhibition was -1.76%.

As to `COC(=O)CCCCC1=CCC2C(=O)C=C(O)C2C1` (configuration not stated), the inhibition is -0.75%.

As for `O=S1(=O)CC(N2CCN(CCO)CC2)CN1Cc1cn(Cc2ccc(Cl)cc2)nn1` (configuration not stated), the inhibition was -0.1%.

In the case of `c1ccc(-c2cc3c(NCC4COc5ccccc5O4)ncnc3s2)cc1` (configuration not stated), the inhibition was 77.3% (active).

`O=C(CCCCCn1c(=O)[nH]c2ccccc2c1=O)NCCc1c[nH]c2ccccc12`: the inhibition was 35%.

Turning to `Brc1ccc(-c2noc(-c3ccccc3)n2)o1`, the inhibition is -28%.

`Cc1ccc(-n2nc3cc(C)c(NC(=O)c4cccnc4)cc3n2)cc1`: the inhibition was 8.31%.

For `Cc1ccccc1-c1csc(C(O)c2cccc(Cl)c2)n1` (configuration not stated), the inhibition was -4.88%.

`CS(=O)(=O)N(CC(=O)N/N=C/c1ccccn1)c1ccc(Oc2ccccc2)cc1`: the inhibition was 4.09%.

With `O=S1(=O)CC(N2CCN(CCO)CC2)CN1C1CCCC1` (configuration not stated), the inhibition was 11.3%.

For the molecule `CC1Cc2[nH][nH]c(=O)c2C(C2CCCC2)O1` (configuration not stated), the inhibition is -6.62%.

In the case of `COC(=O)c1cc(=O)n(-c2c(Cl)cc(C(F)(F)F)cc2Cl)[nH]1`, the inhibition was 7.88%.

As to `CC(NC(=O)CCC(=O)N1CCN(S(=O)(=O)c2ccc(Cl)cc2)CC1)c1ccccc1` (configuration not stated), the inhibition is 4.74%.

As to `O=S(=O)(NCC1CCCO1)c1cnc(Cl)c(Cl)c1` (configuration not stated), the inhibition is 61.4% (active).

Take `C=CCSc1nsc(NC(=O)Nc2cccc(C(C)=O)c2)n1`: the inhibition is 91% (active).

As to `CSc1nc2nc3c(c(=O)n2[nH]1)CCC3`, the inhibition was -0.44%.

Turning to `CC(=O)N1CCCc2cc(S(=O)(=O)N3CCCC(C(=O)N4CCN(c5cccc(Cl)c5)CC4)C3)ccc21` (configuration not stated), the inhibition is 87.5% (active).

Consider `Cc1cccc(CN2CCN(C3CN(Cc4cn(Cc5ccccc5F)nn4)S(=O)(=O)C3)CC2)c1` (configuration not stated), for which the inhibition is -19.2%.

With `COc1ccccc1-n1c(SCC(=O)Nc2cccc(C(=O)O)c2)nnc1-c1ccccc1O`, the inhibition is 8.74%.

Regarding `CCOC(=O)CCP(=O)(O)C(O)(c1ccccc1)c1ccccc1`, the inhibition was -6.25%.

With `O=C(Nc1cc(S(=O)(=O)N2CCOCC2)ccc1N1CCOCC1)c1c(F)cccc1Cl`, the inhibition is -8.44%.

On to `CCOc1ccc(CCN2C(=O)C(=O)N([C@@H](CC(C)C)CN3CCC[C@H]3CN3C(=O)C(=O)NC[C@@H]3Cc3ccccc3)C[C@@H]2CC(C)C)cc1`, for which the inhibition was 18.1%.

`O=C(Nc1nnc(-c2ccc(F)cc2)s1)c1c(F)cccc1Cl`: the inhibition is 5.11%.

Take `CSc1nc(-c2ccccc2)nc(C(Cl)Cl)n1`: the inhibition is 65.2% (active).

Consider `CCCCc1cc(=O)oc2c(C)c(OCC(=O)N3CCC(C(N)=O)CC3)ccc12`, for which the inhibition is -5.28%.

As for `Clc1ccc2nc(-c3ccccc3)nc(C(Cl)Cl)c2c1`, the inhibition is 54.4% (active).

Consider `N#Cc1ccsc1NC(=O)CN1CCCCC1`, for which the inhibition was -0.37%.

For the molecule `O=C(CN1C(=O)CSC1=O)N1CCCC(Nc2ccc(F)cc2)C1` (configuration not stated), the inhibition is 89.2% (active).

Consider `COC(=O)c1ccccc1NC(=O)CSc1n[nH]c(-c2ccncc2)n1`, for which the inhibition is -4.67%.

For the molecule `N#Cc1ccc(-c2nc3c(Cl)cc(C(F)(F)F)cn3c2Cc2ccccc2C(F)(F)F)cc1`, the inhibition was -2.71%.

`CCOC(=O)c1sc2nc(C)nc(Nc3ccc(OC)c(OC)c3)c2c1C`: the inhibition is 10.5%.
